Over roughly 110,000 compounds, “z-score” has its median near -0.1; the highest 2% begin near 2. The full list was thinned out, with the highest values kept by preference. The source made the active and inactive calls.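 The calls were made as follows: active = z-score in the third read window above 3 or below -3; inactive = the rest.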

This note sets out measurements from PubChem BioAssay AID488969 (Vanderbilt High Throughput Screening Facility, 2010).

The target of the test is Metabotropic glutamate receptor 8 (Rattus norvegicus) (UniProt P70579). Put plainly: rat mGluR8 modulators via GIRK flux, primary screen, cell-based, thallium flux, HTS (AID 488969). The note with it: HEK293 rat mGluR8, GIRK (G protein-gated inwardly rectifying potassium channel) thallium flux, FluoZin2; at 10 µM; stronger effect = higher value; submaximal glutamate (EC20) added with thallium.
Sequence of Metabotropic glutamate receptor 8 (Rattus norvegicus) (P70579 whole entry, looked up): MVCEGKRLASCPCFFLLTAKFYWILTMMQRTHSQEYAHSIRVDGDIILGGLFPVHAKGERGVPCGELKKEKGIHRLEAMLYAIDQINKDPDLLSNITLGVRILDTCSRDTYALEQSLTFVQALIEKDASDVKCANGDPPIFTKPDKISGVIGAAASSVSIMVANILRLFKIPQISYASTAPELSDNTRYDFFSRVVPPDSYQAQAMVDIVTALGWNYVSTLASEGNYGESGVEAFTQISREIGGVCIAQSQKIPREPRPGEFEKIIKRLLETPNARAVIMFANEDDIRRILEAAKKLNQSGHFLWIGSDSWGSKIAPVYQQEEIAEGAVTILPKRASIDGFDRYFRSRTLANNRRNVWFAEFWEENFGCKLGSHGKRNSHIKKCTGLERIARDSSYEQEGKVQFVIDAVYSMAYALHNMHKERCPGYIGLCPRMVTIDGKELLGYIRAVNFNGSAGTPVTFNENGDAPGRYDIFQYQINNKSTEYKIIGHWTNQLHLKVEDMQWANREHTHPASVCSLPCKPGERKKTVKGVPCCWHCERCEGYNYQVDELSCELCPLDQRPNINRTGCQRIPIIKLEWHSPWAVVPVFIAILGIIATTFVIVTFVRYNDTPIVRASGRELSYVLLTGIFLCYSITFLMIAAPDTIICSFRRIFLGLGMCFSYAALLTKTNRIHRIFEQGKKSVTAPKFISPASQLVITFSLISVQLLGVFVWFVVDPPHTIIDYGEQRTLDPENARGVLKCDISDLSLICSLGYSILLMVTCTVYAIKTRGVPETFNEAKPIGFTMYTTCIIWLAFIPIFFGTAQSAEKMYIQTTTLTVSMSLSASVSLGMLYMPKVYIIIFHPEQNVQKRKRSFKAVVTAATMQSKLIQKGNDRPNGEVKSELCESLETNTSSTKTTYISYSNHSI
In turn, `Cc1c(C)n(C)c2ccc(C(=O)Nc3cccc4ccccc34)cc12` returned a z-score of 0.368.

For `COc1ccc(OC)c(CNC(=O)CCN2C(=O)COc3ccccc32)c1`, the z-score was 0.307.

For `S=c1[nH]nc(-c2cc3ccccc3o2)n1Cc1ccccc1`, the z-score stood at 2.66.

Regarding `CC(c1ccccc1)n1c(-c2ccncc2)n[nH]c1=S` (centres undefined), the z-score turned out to be 0.000563.

In the case of `CC(C)Cn1c(-c2csc3c2CCCC3)n[nH]c1=S`, the z-score is -1.59.

As for `Cc1ccccc1C(=O)NC(=S)Nc1ccccc1C(F)(F)F`, the z-score is 1.41.

With `CC(=O)c1ccc(OCCCC(=O)Nc2ccc(C)c(S(=O)(=O)N(C)C)c2)cc1`, the z-score was 0.136.

Compound `O=C(CN1C(=O)C2CC=CCC2C1=O)Nc1nnc(SCc2ccc(Cl)cc2)s1` (centres undefined) came in with a z-score of -0.31.

Take `COc1ccc(NC(=O)CSc2nnc(Cc3cccn3C)n2-c2ccc(C)cc2)cc1OC`: the z-score was found to be 2.03.

In turn, `Cc1ccc(CC2CC(=O)N(c3nc4ccccc4n3C)C2=O)cc1` (centres undefined) gave a z-score of -0.156.

With `COc1cccc(C(=O)Nc2c(F)c(F)c(F)c(F)c2F)c1`, the z-score is -0.711.

`Cn1cccc1CNC1CCCCC1` gave a z-score of 0.335.

Turning to `Cc1cc(C)c(C)c(OCCCn2ccnc2)c1`, the z-score is -0.369.

`Cc1ccccc1NC(=O)NCCc1nc2ccccc2[nH]1` gave a z-score of -0.0805.

`O=C(CSc1nnc(-c2cnccn2)n1Cc1ccco1)c1ccc(Cl)cc1` returned a z-score of -0.74.

For `COc1ccc2c(c1OC)C(=O)N1N=C(c3ccc(Br)cc3)CC21` (centres undefined), the z-score is -1.04.

As to `O=C(O)COc1ccc(/C=N/n2c(COc3ccccc3)nc3ccccc3c2=O)cc1`, the z-score stood at -0.124.

As to `COC(=O)Cc1c[nH]c2cccc(OCC(O)CN(Cc3ccccc3)C(C)C)c12` (centres undefined), the z-score was 0.637.

Take `CC(C)NS(=O)(=O)c1ccc(CCC(=O)Nc2ccc3c(c2)OCO3)cc1`: the z-score was -0.224.

Take `COC(=O)c1[nH]c2ccc(C)cc2c1NC(=O)CN1CCCC(C)(C)C1`: the z-score was determined as -0.603.

In the case of `CCN(C(=O)c1ccco1)c1nc(CC(=O)Nc2ccc(Cl)cc2)cs1`, the z-score was -0.635.

The compound `CCNC(=S)NNC(=O)c1cccn(Cc2ccc(Cl)cc2Cl)c1=O` yielded a z-score of -0.0504.

Consider `C/C(=N\NC(=S)NCCc1ccccc1)c1cccs1`, for which the z-score was 3.65 (active).

On to `CCOC(=O)C1=C(C)NC(=O)CC1c1ccccc1` (centres undefined), for which the z-score was 0.409.

In turn, `CCN(CC)c1ccc(C(=O)O)cc1` returned a z-score of -0.133.

In turn, `CCOC(=O)c1ccc(NC(=O)CN2C(=O)C(C)SC(C)C2=O)cc1` (centres undefined) had a z-score of -0.088.

Regarding `Cc1cccc2sc(NC(=O)C3CCCO3)nc12` (centres undefined), the z-score is -0.212.

In turn, `S=c1[nH]nc(-c2ccco2)n1/N=C/c1ccccc1Cl` returned a z-score of 1.07.

Take `CN(C)S(=O)(=O)c1cc(NC(=O)COC(=O)c2ccc3c(c2)OCO3)ccc1Cl`: the z-score was 10.1 (active).

The compound `O=C(Nc1cccc(F)c1)NC1(C(=O)N2CCN3CCCC3C2)CCCCC1` (centres undefined) yielded a z-score of 0.517.

On to `CCn1c(SCC(=O)Nc2cccc(C(C)=O)c2)nnc1C(C)C`, for which the z-score came to 2.28.

In turn, `CCC(=O)Nc1ccc(NC(=O)CN2CCCC(C)C2)c(Cl)c1` (centres undefined) yielded a z-score of -0.146.

Consider `O=C(NC(=S)NNC(=O)c1ccccc1O)c1ccco1`, for which the z-score is 0.576.

With `Cc1cc(Cl)ccc1OCC(=O)NC(=S)Nc1ccccc1N1CCOCC1`, the z-score was 0.195.

For `C=C(C)C1CC=C(C)/C(=N/NC(=O)COc2ccccc2Cl)C1` (centres undefined), the z-score was 12.4 (active).

As to `CC(/C=N/n1c(-c2ccco2)n[nH]c1=S)=C\c1ccco1`, the z-score worked out at 0.1.

In turn, `FC(F)(F)c1ccc(Cl)c(NC(=S)N/N=C/c2ccccc2C(F)(F)F)c1` returned a z-score of 1.14.

Compound `CN(CCC#N)C(=O)Cn1nc(Cc2ccncc2)c2ccccc2c1=O` had a z-score of 1.89.

In the case of `CC(=O)Nc1ccc(S(=O)(=O)NNC(=O)CCC(=O)Nc2cc(C)ccc2C)cc1`, the z-score amounted to -0.368.

On to `CCOC(=O)/C(C#N)=C/C1=C(N2CCCC2)CC(C)(CC)OC1` (centres undefined), for which the z-score was -0.501.

For `O=C(c1cccc(F)c1)N1CCN(C(=O)c2cc(-c3ccc(Cl)cc3Cl)on2)CC1`, the z-score was 3.48 (active).

As to `Cc1ccc(-n2c(SCC(N)=O)nc3c(c2=O)C2(CCCC2)Cc2ccccc2-3)cc1`, the z-score is -0.348.

`CCOc1ccccc1C(=O)N(Cc1ccco1)C1CCS(=O)(=O)C1` (centres undefined) returned a z-score of 0.0514.

Compound `CCOC(=O)Nc1sc2c(c1C#N)CCC(C)C2` (centres undefined) yielded a z-score of -0.505.

With `CC(C)C(=O)NC(=S)NCC(=O)c1ccccc1`, the z-score came to -0.37.

As to `Cc1ccc(OCC(=O)Nc2cc(S(=O)(=O)N3CCCCC3)ccc2C)c([N+](=O)[O-])n1`, the z-score is -0.377.

Take `CCOC(=O)c1c(C)[nH]c(=S)c(C#N)c1-c1ccc(Cl)cc1`: the z-score is 3.4 (active).

Consider `Nc1ccc(-n2cnc3cc([N+](=O)[O-])ccc32)cc1`, for which the z-score is -0.118.

`Cc1ccc(C(=O)OCC(=O)NCc2ccco2)cc1` displayed a z-score of -0.195.

Regarding `CCC1CCCCN1C(=O)CSc1nnc(-c2cccs2)o1` (centres undefined), the z-score was 0.801.

For `NC(=O)c1cccnc1Sc1ccc(Cl)cc1`, the z-score was -0.431.

Take `O=C(NCCCN1CCCC1)c1ccc(CSCc2cccc(Cl)c2)o1`: the z-score is 3.42 (active).

On to `COCCNC(=O)c1cc2ncc(Br)cn2n1`, for which the z-score stood at 0.00586.

In the case of `COc1cc(/C=N/OCC(=O)NC2CCCCC2)ccc1OCc1ccccc1`, the z-score came out at -0.752.

Consider `Cc1cc(C)cc(C(=O)n2cnnc2N)c1`, for which the z-score is -0.0618.

Compound `O=C(NC(=S)N1CCN(c2ccc(Cl)cc2[N+](=O)[O-])CC1)c1ccco1` yielded a z-score of 2.99.

Compound `Cc1nn(C)cc1CNC(=O)Nc1ccc(Cl)c(Cl)c1` yielded a z-score of 2.06.

Turning to `C/C=C/Cn1c(Br)nc2c1c(=O)n(C)c(=O)n2C`, the z-score worked out at 1.47.

`O=C1Cc2ccccc2Sc2ccc(Cl)cc21` showed a z-score of -0.097.

`CCC(C)[C@H](NC(=O)Nc1ccc2c(c1)OCCO2)C(=O)O` (some centres undefined) showed a z-score of -0.196.

Regarding `Cc1cccc(OCC(=O)Nc2ccccc2C(=O)N2CCOCC2)c1`, the z-score is -0.0499.

The compound `CNC(=S)Nc1cc(Cl)ccc1Oc1ccccc1` yielded a z-score of 0.287.

In turn, `c1cncc(C(c2nnnn2C2CCCC2)N2CCN(Cc3ccc4c(c3)OCO4)CC2)c1` (centres undefined) registered a z-score of 0.0897.

The compound `CCOC(=O)CCSc1nc(C)c2cc(OC)ccc2n1` gave a z-score of -0.0662.

For the compound `O=C(Nc1cnc2ccccn2c1=O)c1ccc(F)cc1`, the z-score was -0.0283.

`C(=C\c1ccccc1)/CSc1nnc(-c2ccccc2)n1Cc1ccco1` returned a z-score of -0.701.

Compound `O=C(O)/C=C\C(=O)Nc1ccccc1F` yielded a z-score of 0.0594.

The compound `Cc1nnc(SCC(=O)N2c3ccccc3C(C)(c3ccc(Cl)cc3)CC2(C)C)s1` (centres undefined) yielded a z-score of 0.227.

Regarding `Cc1ccc(Oc2c(C=O)c3ccccc3n2C)cc1`, the z-score is -0.989.

`O=C(Nc1ccc(CN2CCOCC2)cc1)c1cc2ccccc2o1` came in with a z-score of 0.834.

Consider `COc1cc(OC)cc(C(=O)Nc2ccc(-c3nc4ccccc4o3)cc2)c1`, for which the z-score is -0.273.

The compound `Cc1ccc(NC(=O)c2ccc3c(c2)N(CC(=O)N2CCCCC2)C(=O)C(C)(C)O3)cc1` gave a z-score of -0.4.

Turning to `CCOC(=O)c1nc2cc3n(c(C)c-2c1C)C(C)C(CC)=C3C` (centres undefined), the z-score turned out to be 2.31.

As to `CC(=O)c1cccc(NC(=S)NC(=O)c2ccccc2)c1`, the z-score is 1.63.

Turning to `CCN=C1SCC(=O)N1c1ccc(OC)cc1`, the z-score stood at -0.307.

`CCOC(=O)C1=C(C)NC(=O)NC1c1cccnc1` (centres undefined): the z-score is 0.62.

The compound `O=C(c1ccccc1)N1CCCC(c2nc3c(nnn3Cc3ccccc3)c(=O)[nH]2)C1` (centres undefined) returned a z-score of -0.398.

For `Cc1ccc(C(=O)OCC(=O)Nc2sc3c(c2C#N)CCCC3)cc1NC(=O)c1ccco1`, the z-score worked out at 2.03.

The compound `Cc1ccc(N=Nc2c(O)n(CN3CCOCC3)c3ccccc23)cc1` registered a z-score of -0.152.

`Oc1ccccc1C1=Nc2ccccc2N=C(c2cccs2)C1` gave a z-score of 0.0299.

In turn, `O=C(NCCO)c1nc2ccccc2s1` showed a z-score of 1.28.

The compound `CN(C)CCNS(=O)(=O)c1ccc(Cl)cc1` registered a z-score of 1.34.

The compound `O=C(NC(=S)Nc1ccccc1N1CCOCC1)c1ccc(-c2cccc(Cl)c2)o1` returned a z-score of 0.758.

`CCOC(=O)COc1cc(Br)c(/C=N/Nc2ccccc2)cc1OC` displayed a z-score of -0.0959.

`COc1ccc(/C=N/NC(=O)CCCOc2ccc(Cl)cc2Cl)cc1` yielded a z-score of -0.126.

The compound `CCN(CC)CCNC(=O)c1ccc(NC(=O)c2ccc(Cl)c(S(=O)(=O)Nc3ccccc3OC)c2)cc1` yielded a z-score of 2.14.

Regarding `O=C(Nc1ccc(F)c(F)c1)NC1CCCCC1`, the z-score is 3.01 (active).

On to `O=C1/C(=C/c2cccnc2)SC(=S)N1c1ccc(F)cc1`, for which the z-score was found to be -0.12.

Compound `COc1ccc(N(C(=O)c2cnsn2)C(C(=O)NC2CCCCC2)c2ccncc2)cc1` (centres undefined) displayed a z-score of 0.0313.

Compound `CCOc1ccc(N(CC(=O)NCC2CCCO2)C(=O)CCC(=O)Nc2ccccn2)cc1` (centres undefined) registered a z-score of -1.08.

As to `CC(C)n1c(=S)[nH]c2ccccc2c1=O`, the z-score is 9.16 (active).

`C=CCNC(=S)N/N=C(\C)c1ccc(OC)cc1` yielded a z-score of 2.03.

`CC(=O)c1c(C(C)=O)c(C)n(CCCCn2c(C)c(C(C)=O)c(C(C)=O)c2C)c1C` had a z-score of -0.0757.

`Cc1cs/c(=N\N=C\c2ccccc2)n1Cc1ccco1` displayed a z-score of -0.431.

With `CCOC(=O)c1c(NC(=S)Nc2ccccc2)sc2c1CCCCC2`, the z-score is 3.94 (active).

Take `COc1nc(N2CCOCC2)nc(C)c1[N+](=O)[O-]`: the z-score is -0.535.

For `COc1cccc(N(CC(=O)Nc2cccc(C(C)=O)c2)S(C)(=O)=O)c1`, the z-score is 4.2 (active).

In the case of `COc1cc(OC)c(OC)cc1NC(=O)CC1COc2ccccc2O1` (centres undefined), the z-score was -0.0814.

On to `S=c1nc(-c2ccc(Br)cc2)oc2c1CCCC2`, for which the z-score was 4.2 (active).

`CCOC(=O)c1c(NC(=O)c2ccco2)sc2c1CCCCC2` came in with a z-score of -0.506.

With `CCN(CC)CCN1C(=O)c2oc3ccccc3c(=O)c2C1c1ccc(C)cc1` (centres undefined), the z-score was 8.12 (active).

Regarding `O=C(N/N=C/c1ccco1)c1ccncc1`, the z-score came to 0.0764.

With `O=C1CCC2CCCCC2(O)O1` (centres undefined), the z-score was -0.0285.

In turn, `COc1cccc(C(=O)N/N=C(/CCC(=O)O)c2ccccc2)c1` had a z-score of -0.189.

In the case of `O=c1cc(-c2cccs2)oc2ccc(Cl)cc12`, the z-score was -0.565.

On to `O=C(C1CCCN(Cc2ccccc2)C1)N1CCCCC1` (centres undefined), for which the z-score stood at 0.122.

Consider `Cc1ccc(-c2cc(-c3ccccc3[N+](=O)[O-])[nH]n2)c(O)c1`, for which the z-score was -0.292.

As for `Brc1ccc(N=C/C=C/C=C/Nc2ccc(Br)cc2)cc1`, the z-score is 0.151.

In turn, `Cc1cc(NC(=O)CSc2nnc(-c3cccs3)n2N)no1` showed a z-score of -0.647.

Compound `Cc1cc(C)nc(N2CCC(C(=O)Nc3ccc(Oc4ccccc4)cc3)CC2)n1` had a z-score of -0.163.

As for `S=C(N/N=C/c1ccccc1Cl)Nc1ccccc1`, the z-score is 6.51 (active).

Compound `CCOc1ccc(S(=O)(=O)N2CCN(Cc3ccccc3)CC2)c2cccnc12` returned a z-score of 0.939.

In turn, `COC(=O)C1=C(C)N(C)C(=O)/C1=C\c1ccco1` had a z-score of -0.144.

`CCSc1nnc(NC(=O)CCc2ccccc2)s1` returned a z-score of -0.278.
